The text below walks through data of PubChem BioAssay (NCI).

About 83,000 compounds went through this panel and 20% of them were active in at least one assay; those are over-represented in the sample as a whole.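 Negative percent growth values reflect cell death: -40 means 40% of the cells present at the start died, and -100 means all died.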 Unmarked numbers belong to inactive results. The source made the active and inactive calls. How the source made its calls: active means growth percent below 10; inactive means the rest.

What all share (assay): NCI-60 one-dose screen, 48 h (100 = growth as untreated, 0 = no growth, -100 = all killed)
Common to all, as to conditions: 10 µM unless noted

Experiment [1] deals with NCI-H23 lung.
For experiment [2], the system named is NCI-H226 lung.
Experiment [3] concerns NCI-H322M lung.
Experiment [4] relates to HOP-62 NSCLC.
For experiment [5], the system named is NCI-H460 lung.
In experiment [6] the test system is HOP-92 NSCLC.
The test system of experiment [7] is NCI-H522 lung.
The test system of experiment [8] is A549/ATCC NSCLC.
In experiment [9] the test system is 786-0 renal.
Experiment [10] concerns COLO 205 colon.
Experiment [11] has as its system DU-145 prostate.
Experiment [12] concerns K-562 leukemia.
For experiment [13], the system named is MALME-3M melanoma.
For experiment [14], the system named is MDA-MB-231 breast.
Experiment [15] relates to RXF 393 renal.
The test system of experiment [16] is SF-268 CNS.
For experiment [17], the system named is SF-295 CNS.
The subject of experiment [18] is SF-539 CNS.
For experiment [19], the system named is M14 melanoma.

As for `O=C1CCCCN1CCCCC#Cc1ccccc1C#Cc1ccccn1`, the growth in [1] was 101%; in [2], 92%; in experiment [3] it was 85.7%; in [4], 101%; in [5], 115%; in experiment [6], 73.2%. Further, the growth was 112% in experiment [7]; 112% in experiment [8]; 102% in experiment [9]; 103% in [10]; 109% in experiment [11]; 93.6% in [12]. Moreover, the growth was 100% in [13]; 102% in experiment [14]; 56.6% in [15]; 107% in [16]; 109% in experiment [17]; 103% in experiment [18]. In addition, the growth in experiment [19] was 112%.
For the molecule `COc1ccc2c(c1)NC(=O)CN2c1nc(NC2CC2)nc2ccccc12`, the growth was 12.4% in experiment [1]; 65.7% in [2]; 40.7% in experiment [3]; 31.7% in [4]; 2.27% (active) in experiment [5]; 3.22% (active) in [6]. Further, the growth in experiment [7] was -11.9% (active); in experiment [8] it was 20.8%; in experiment [9], 19.6%; in experiment [10] it was -18.9% (active); in experiment [11] it was 0.326% (active); in experiment [12], 8.2% (active). Besides, the growth is 70.3% in experiment [13]; 14.9% in [14]; 39.2% in experiment [15]; 21.9% in experiment [16]; 0.0109% (active) in [17]; -15% (active) in experiment [18]. Moreover, the growth in experiment [19] was 6.86% (active).
Turning to `O=C1Nc2cc(Cl)ccc2/C1=C/c1ccc(N2CCOCC2)s1`, the growth was 109% in experiment [1]; 92.9% in [2]; 101% in experiment [3]; 99.4% in [4]; 112% in [5]; 89.4% in experiment [6]. Moreover, the growth in experiment [7] was 101%; in experiment [8] it was 103%; in experiment [9] it was 88.5%; in experiment [10], 95.1%; in experiment [11], 110%; in [12], 98.5%. For the same molecule, the growth in experiment [13] was 96.5%; in [14], 99%; in [15], 93.9%; in experiment [16], 114%; in experiment [17], 86.8%; in experiment [18], 92.3%. In experiment [19], the growth is 111%.
Consider `O=C(c1c[nH]c2ccccc12)C(Sc1nc2ccccc2c(=O)[nH]1)c1ccccc1` (configuration not stated), for which the growth in [1] was 116%; in experiment [2], 95.9%; in experiment [3], 121%; in experiment [4], 89.6%; in [5] it was 110%; in experiment [6], 91.7%. The growth in experiment [7] was 93.7%; in [8], 93.4%; in experiment [9] it was 104%; in experiment [10], 96.9%; in experiment [11], 94.3%; in experiment [12] it was 101%. In addition, the growth in experiment [13] is 88.7%; in experiment [14], 91.6%; in [15] it was 26.1%; in experiment [16] it was 105%; in [17], 93.1%; in experiment [18], 89.2%. Also, in [19], the growth was 104%.
`O=C(Cc1n[nH]c(=O)c2ccccc12)OCc1c(Cl)cccc1Cl`: the growth was 103% in experiment [1]; 77.5% in experiment [2]; 107% in experiment [3]; 69.1% in [4]; 26.3% in [5]; 88.2% in [6]. Besides, the growth in experiment [7] was 98.9%; in experiment [8], 96.4%; in [9], 81.6%; in experiment [10] it was 112%; in experiment [11] it was 130%; in experiment [12], 46.4%. The growth in [13] was 100%; in [14], 72.9%; in experiment [15], 52.5%; in [16], 60.9%; in experiment [17], 55.1%; in [18], 94.9%. Moreover, the growth in [19] is 97.4%.
For `O=C(C[N+](=O)[O-])c1ccc(Cl)cc1`, the growth in [1] is 104%; in [2], 110%; in experiment [3], 112%; in experiment [4], 104%; in experiment [5] it was 111%; in [6] it was 101%. In addition, the growth was 109% in experiment [7]; 106% in experiment [8]; 98.5% in experiment [9]; 116% in [10]; 111% in experiment [11]; 103% in experiment [12]. In addition, the growth is 114% in experiment [13]; 110% in experiment [14]; 115% in experiment [15]; 108% in experiment [16]; 111% in experiment [17]; 104% in experiment [18]. In addition, in [19], the growth was 101%.
With `COc1ccc(Cl)cc1NC(N)=S`, the growth in [1] was 94.6%; in experiment [2] it was 107%; in experiment [3], 108%; in experiment [4], 110%; in experiment [5], 109%; in experiment [6], 92.2%. The growth is 80.7% in experiment [7]; 103% in experiment [8]; 102% in [9]; 127% in experiment [10]; 108% in [11]; 104% in [12]. Also, the growth was 104% in experiment [13]; 104% in experiment [14]; 112% in experiment [15]; 99.5% in experiment [16]; 106% in [17]; 99.8% in [18]. The growth in experiment [19] was 105%.
On to `Cc1ccc(S(=O)(=O)OCC(=O)Nc2ccc(C(=O)O)c(O)c2)cc1`, for which the growth in experiment [1] was 131%; in [2], 126%; in experiment [3] it was 104%; in experiment [4], 100%; in experiment [5], 103%; in experiment [6], -60.6% (active). The growth in experiment [7] was 93.8%; in [8], 101%; in experiment [9], 108%; in experiment [10] it was 131%; in experiment [11], 100%; in experiment [12], 70.2%. The growth in experiment [13] is 106%; in [14] it was 97.2%; in experiment [15], 63.1%; in experiment [16], 97%; in [17] it was 110%; in experiment [18] it was 96.1%. Besides, the growth in [19] was 95.4%.
